Common to all, as to assay: NCI-60 one-dose screen, 48 h (100 = growth as untreated, 0 = no growth, -100 = all killed)
The test system of experiment [1] is HCT-15 colon. The settings on record: 10 µM.
The subject of experiment [2] is SNB-75 CNS. The conditions noted are these: 10 µM.
Experiment [3] concerns SNB-19 CNS. The conditions noted are these: 10 µM.
Experiment [4] concerns U251 CNS. The settings on record: 10 µM.
Experiment [5] deals with SK-MEL-5 melanoma. The conditions noted are these: 10 µM.
Experiment [6] has as its system UACC-62 melanoma. The conditions noted are these: 10 µM unless noted.
For experiment [7], the system named is LOX IMVI melanoma. The conditions noted are these: 10 µM.
The subject of experiment [8] is SK-MEL-28 melanoma. The settings on record: 10 µM.
The subject of experiment [9] is EKVX NSCLC. The conditions noted are these: 10 µM.
Experiment [10] deals with SN12C renal. The settings on record: 10 µM.
For experiment [11], the system named is UO-31 renal. The conditions noted are these: 10 µM.
For experiment [12], the system named is TK-10 renal. The conditions noted are these: 10 µM unless noted.
Experiment [13] concerns ACHN renal. The settings on record: 10 µM.
Experiment [14] relates to CAKI-1 renal. The conditions noted are these: 10 µM.
Experiment [15] relates to A498 renal. The conditions noted are these: 10 µM.
The test system of experiment [16] is CCRF-CEM leukemia. The conditions noted are these: 10 µM.
The subject of experiment [17] is MOLT-4 leukemia. The conditions noted are these: 10 µM.
Experiment [18] deals with PC-3 prostate. The settings on record: 10 µM.
Experiment [19] relates to SK-MEL-2 melanoma. The conditions noted are these: 10 µM.
Experiment [20] deals with HT29 colon. The conditions noted are these: 10 µM.

Compounds without any hit were thinned out: in the full panel of roughly 83,000, 20% have a hit.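 Interpretation: 100, growth as untreated; towards 0, rising growth inhibition; 0, no net growth; 0 to -100, cell death. Compounds scoring below 10 were considered active.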 A number with no mark means an inactive call. Calls of active or inactive are those of the source.

Growth data for 9 compounds are collected here from PubChem BioAssay (NCI).

For `CC1Cc2ccccc2O1` (configuration not stated), the growth in experiment [1] was 99.1%; in experiment [2], 105%; in [3], 117%; in [4] it was 111%; in experiment [5] it was 108%; in experiment [6], 122%. The growth is 97.4% in [7]; 114% in experiment [8]; 122% in [9]; 106% in experiment [10]; 90.6% in [11]; 129% in experiment [12]. The growth was 101% in experiment [13]; 102% in experiment [14]; 115% in experiment [15]; 112% in experiment [16]; 105% in [17].

Take `Cc1nc2c(ccc3ccccc32)s1`: the growth is 110% in experiment [1]; 108% in [2]; 107% in [3]; 99.3% in [4]; 112% in experiment [5]; 107% in [6]. For the same compound, the growth in experiment [7] was 98.4%; in experiment [8], 105%; in [9], 110%; in [10], 107%; in experiment [11], 96.9%; in experiment [12], 119%. Besides, the growth in experiment [13] was 111%; in [14], 103%; in experiment [15] it was 115%; in experiment [16], 85.7%; in experiment [17], 103%.

For `O=c1cc(-c2ccccc2)[nH]c2c1CCCC2`, the growth is 25% in experiment [1]; -7.33% (active) in experiment [2]; 39.4% in experiment [3]; 27.9% in [4]; 28.5% in experiment [18]; 7.3% (active) in experiment [5]. The growth in experiment [6] is 35.2%; in experiment [7], 37.4%; in experiment [8], 52.1%; in [9], 43.3%; in experiment [10], 44.6%; in experiment [11], 50.8%. Besides, the growth was 34.5% in [12]; 40.5% in experiment [13]; 24.5% in experiment [14]; 19.2% in experiment [15]; 32.6% in experiment [16]; 41.1% in [17].

Regarding `CCOC(=O)C1=C(C)NC(=O)NC1c1cccs1` (configuration not stated), the growth was 103% in experiment [1]; 113% in experiment [3]; 109% in experiment [4]; 102% in experiment [18]; 104% in experiment [5]; 115% in [6]. Besides, the growth in [7] was 101%; in experiment [8] it was 106%; in experiment [9], 109%; in experiment [10], 103%; in [11] it was 87.7%; in [12] it was 108%. Also, the growth was 113% in experiment [13]; 103% in experiment [14]; 125% in [15]; 95.8% in experiment [16]; 82.7% in experiment [17].

In the case of `COc1cc(C(=O)N/N=C/c2cccc([N+](=O)[O-])c2)cc(OC)c1OC`, the growth in experiment [1] is 52.1%; in experiment [3], 69.7%; in experiment [4] it was 55.6%; in experiment [18], 67.5%; in [5], 19%; in experiment [6], 50.5%. Moreover, the growth in experiment [8] is 62.1%; in experiment [9], 83.8%; in [10] it was 93.8%; in experiment [11], 73.7%; in experiment [12], 81.1%; in experiment [13], 79.9%. Besides, the growth in experiment [14] was 55.4%; in [15], 26.3%; in experiment [16], 62.1%; in [17] it was 70.7%.

In the case of `COc1nc(N)nc2c1ncn2C1OC(CO)CC1O` (configuration not stated), the growth is 101% in [1]; 89.7% in experiment [2]; 103% in [3]; 112% in experiment [4]; 99.2% in [18]; 105% in experiment [5]. In addition, the growth in experiment [6] was 100%; in [7], 107%; in experiment [8], 108%; in experiment [19] it was 106%; in [9], 102%; in experiment [10] it was 103%. Further, the growth in experiment [11] is 82.4%; in experiment [12], 105%; in experiment [13] it was 97.4%; in [14] it was 104%; in experiment [15], 114%; in [16], 58.8%. Moreover, the growth in experiment [17] was 97.7%.

Regarding `COc1ccc2c(NCCCCCCCCNc3c4ccccc4nc4cc(OC)ccc34)c3ccccc3nc2c1`, the growth in experiment [20] is -100% (active); in [2] it was -100% (active); in experiment [3], -86.7% (active); in experiment [4], -100% (active); in [18] it was -100% (active); in experiment [5], -100% (active). In addition, the growth in experiment [6] is -100% (active); in [7], -98.6% (active); in experiment [8], -100% (active); in [19], -67.3% (active); in experiment [9] it was -79.6% (active); in experiment [10], -92.7% (active). Also, the growth in experiment [11] was -76.2% (active); in experiment [12], -72.9% (active); in experiment [13] it was -100% (active); in experiment [14] it was -100% (active); in experiment [15], -88.6% (active); in experiment [16], -42.4% (active). Further, in [17], the growth is -85.7% (active).

Turning to `O=C(O)CNC(=O)c1ccccc1`, the growth in experiment [4] is 96.6%; in [9], 93.4%.

For the compound `CC1C(=O)c2ccccc2CC1C(=O)O` (configuration not stated), the growth in experiment [1] was 115%; in experiment [2], 82.2%; in experiment [3], 128%; in [4] it was 97.1%; in experiment [18], 97.6%; in [5] it was 100%. In addition, the growth in experiment [6] is 116%; in experiment [7], 92.4%; in experiment [8], 114%; in experiment [9], 113%; in experiment [10] it was 112%; in experiment [11] it was 100%. Besides, the growth is 98.5% in experiment [13]; 83.2% in experiment [14]; 142% in experiment [15]; 99.1% in experiment [16]; 97.3% in experiment [17].
